In PubChem BioAssay (Tox21):
Inconclusive results are not listed. Calls of active or inactive are those of the source. Unless noted, calls come from the whole dose curve.

How the values were obtained:
[1] = Nuclear factor erythroid 2-related factor 2/antioxidant responsive element (Nrf2/ARE) small molecule agonists: qHTS cell viability counter screen in human keratinocytes (AID 1919968; active = well fitted curve in the direction sought with a large enough effect in the repeat runs; an effect the other way counts as inactive or inconclusive; note: nearly all actives have a fitted effect of over 55% in size)
Method in brief: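 Viability counter-screen: KeratinoSens reporter cells, DMSO-delivered compounds, 23 h at 37 C, CellTiter-Fluor fluorescence.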

[2] = Nuclear factor erythroid 2-related factor 2/antioxidant responsive element (Nrf2/ARE) small molecule agonists: luciferase reporter gene qHTS assay in human keratinocytes (AID 1919969); note: nearly all actives have a fitted effect of over 35% in size
[3] = target: Gonadotropin-releasing hormone receptor (Homo sapiens) (UniProt P30968); experiment: Human gonadotropin-releasing hormone receptor (GnRHR) small molecule agonists, calcium flux assay in GnRHR-HEK293 cells (AID 1920063); note: nearly all actives have a fitted effect of over 35% in size
Sequence of Gonadotropin-releasing hormone receptor (Homo sapiens) (P30968 whole entry, looked up): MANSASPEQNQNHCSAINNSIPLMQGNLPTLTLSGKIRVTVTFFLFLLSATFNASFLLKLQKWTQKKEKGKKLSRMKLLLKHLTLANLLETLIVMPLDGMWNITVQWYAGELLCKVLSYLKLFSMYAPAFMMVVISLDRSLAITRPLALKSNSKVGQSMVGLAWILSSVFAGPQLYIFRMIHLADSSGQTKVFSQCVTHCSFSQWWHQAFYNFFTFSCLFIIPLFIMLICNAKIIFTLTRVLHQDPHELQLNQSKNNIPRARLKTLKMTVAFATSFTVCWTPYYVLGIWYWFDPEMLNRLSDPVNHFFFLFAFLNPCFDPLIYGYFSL
Method in brief: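 Tox21-format agonist screen using human GnRHR-expressing HEK293 cells and a fluorescent calcium dye; kinetic 3-min fluorescence reading after compound addition, 15-point concentration series run in triplicate.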

[4] = target: KiSS-1 receptor (Homo sapiens) (UniProt Q969F8); experiment: Human kisspeptin (KISS1R) small molecule agonists, calcium flux assay in KISS1R-HEK293 cells (AID 1920064; active = well fitted curve in the direction sought with a large enough effect in the repeat runs; an effect the other way counts as inactive or inconclusive)
Sequence of KiSS-1 receptor (Homo sapiens) (Q969F8 whole entry, looked up): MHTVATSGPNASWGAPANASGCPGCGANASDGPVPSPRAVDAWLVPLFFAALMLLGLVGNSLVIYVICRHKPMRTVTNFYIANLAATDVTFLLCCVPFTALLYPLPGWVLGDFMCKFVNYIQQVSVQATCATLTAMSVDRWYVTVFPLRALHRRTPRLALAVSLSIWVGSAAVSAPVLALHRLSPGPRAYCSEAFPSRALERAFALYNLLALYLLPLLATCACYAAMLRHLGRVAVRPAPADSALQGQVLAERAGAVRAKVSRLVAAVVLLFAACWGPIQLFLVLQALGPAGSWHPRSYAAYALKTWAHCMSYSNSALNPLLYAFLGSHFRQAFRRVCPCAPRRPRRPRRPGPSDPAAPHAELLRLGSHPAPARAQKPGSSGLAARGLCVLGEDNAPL
Method in brief: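 Intracellular calcium mobilization in KISS1R-HEK293 cells was recorded by fluorescence (Ex/Em 480/540) for 3 min following compound addition to cells pre-loaded 1 h with calcium dye.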

[5] = G protein-coupled receptor (GPCR) small molecule agonists, calcium flux assay: HEK293 wild type cell line counter screen (AID 1920065)
Method in brief: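 In this agonist-mode screen, ATP is the positive control and DMSO the vehicle. Cells grow 18 h before a 1 h dye incubation at 37 C; signal is taken at Ex/Em 480/540 over 3 min.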

[6] = p53 small molecule agonists, cell-based qHTS assay with human liver microsomes (AID 1963577);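 note: p53 response element beta-lactamase reporter cells with liver microsomes plus NADPH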
Method in brief: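 In this qHTS, p53 response-element beta-lactamase cells receive test compound together with a microsome/NADPH activating system (0.5 mg/mL final each) and are incubated 16 h at 37 C before LiveBLAzer fluorescence detection.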

[7] = p53 small molecule agonists, cell-based qHTS assay with rat liver microsomes (AID 1963578)
Method in brief: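 Agonist mode in p53RE-bla reporter cells, with compounds co-incubated 16 h at 37 C alongside 0.5 mg/mL rat liver microsomes and 0.5 mg/mL NADPH (final), followed by a 2 h LiveBLAzer detection step.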

[8] = p53 small molecule agonists, cell-based qHTS assay with human liver microsomes: qHTS cell viability counter screen (AID 1963579); note: nearly all actives have a fitted effect of over 45% in size
Method in brief: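 Metabolically activated exposure: compounds, human liver microsomes and NADPH (0.5 mg/mL final apiece) were added to p53RE-bla cells seeded 5 h earlier, left 16 h at 37 C, and then assessed for viability by CellTiter-Glo luminescence.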

[9] = p53 small molecule agonists, cell-based qHTS assay with rat liver microsomes: qHTS cell viability counter screen (AID 1963580); note: nearly all actives have a fitted effect of over 45% in size
Method in brief: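 HCT-116 p53RE-bla, 4,000 cells/well, 5 h pre-incubation; cpd + rat liver microsomes 0.5 mg/mL + NADPH 0.5 mg/mL (final); 16 h, 37 C; CellTiter-Glo, 30 min RT; luminescence.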

[10] = p53 small molecule agonists, cell-based qHTS assay: qHTS cell viability counter screen (AID 1963581); note: nearly all actives have a fitted effect of over 45% in size
Method in brief: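 Compounds are pinned onto HCT-116 p53RE-bla cells and left 16 h at 37 C. Following the reporter FRET read, ATP is quantified by CellTiter-Glo luminescence after 30 min at room temperature.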

[11] = p53 small molecule agonists, cell-based qHTS assay (AID 1963582; active = well fitted activation curve with a large enough effect in the signal ratio in the repeat runs, not every such curve was filed as active; the % refers to the signal ratio)
Method in brief: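 Agonist activity was scored from beta-lactamase FRET fluorescence in p53RE-bla cells treated 16 h at 37 C with compounds in DMSO, substrate incubation being 2 h at room temperature.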

[12] = target: 5-hydroxytryptamine receptor 2A (Homo sapiens) (UniProt P28223); experiment: 5-hydroxytryptamine receptor 2A (HTR2A) small molecule agonists, cell-based qHTS assay (AID 1963587); note: nearly all actives have a fitted effect of over 30% in size
Sequence of 5-hydroxytryptamine receptor 2A (Homo sapiens) (P28223 whole entry, looked up): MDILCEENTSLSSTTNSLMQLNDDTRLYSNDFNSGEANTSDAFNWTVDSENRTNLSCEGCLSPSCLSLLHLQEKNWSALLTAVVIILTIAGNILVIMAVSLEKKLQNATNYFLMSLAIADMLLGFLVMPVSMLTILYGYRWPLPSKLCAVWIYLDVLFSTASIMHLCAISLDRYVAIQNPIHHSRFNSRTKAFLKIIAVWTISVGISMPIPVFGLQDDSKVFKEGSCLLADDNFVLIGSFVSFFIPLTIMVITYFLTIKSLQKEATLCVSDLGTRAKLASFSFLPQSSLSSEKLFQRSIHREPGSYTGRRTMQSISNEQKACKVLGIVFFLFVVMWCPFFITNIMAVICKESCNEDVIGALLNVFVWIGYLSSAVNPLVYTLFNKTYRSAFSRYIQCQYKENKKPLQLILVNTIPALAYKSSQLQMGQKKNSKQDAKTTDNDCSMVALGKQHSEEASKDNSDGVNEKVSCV
Method in brief: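 Kinetic calcium-flux fluorescence (2 min, 1 sec intervals) after compound addition in agonist mode. HTR2A-CHO cells were cultured 18 h, then dye-loaded 1 h at 37 C.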

[13] = target: Muscarinic acetylcholine receptor M1 (Homo sapiens) (UniProt P11229); experiment: Cholinergic receptor muscarinic 1 (CHRM1) small molecule antagonists, cell-based qHTS assay (AID 1963588); note: nearly all actives have a fitted effect of over 40% in size
Sequence of Muscarinic acetylcholine receptor M1 (Homo sapiens) (P11229 whole entry, looked up): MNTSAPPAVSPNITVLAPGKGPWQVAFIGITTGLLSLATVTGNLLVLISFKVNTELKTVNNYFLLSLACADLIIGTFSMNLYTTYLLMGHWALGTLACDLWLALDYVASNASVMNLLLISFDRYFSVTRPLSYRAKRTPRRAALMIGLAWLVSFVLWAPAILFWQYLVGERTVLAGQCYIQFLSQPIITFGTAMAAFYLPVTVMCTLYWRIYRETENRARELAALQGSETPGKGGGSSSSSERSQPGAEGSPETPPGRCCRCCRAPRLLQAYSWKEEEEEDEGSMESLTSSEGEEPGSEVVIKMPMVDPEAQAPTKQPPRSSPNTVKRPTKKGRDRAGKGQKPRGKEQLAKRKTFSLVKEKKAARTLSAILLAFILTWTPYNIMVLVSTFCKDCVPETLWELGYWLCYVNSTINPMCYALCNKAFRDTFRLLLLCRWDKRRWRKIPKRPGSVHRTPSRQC
Method in brief: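 CHRM1-CHO calcium-flux assay, antagonist mode. Cells were seeded 18 h, dye-loaded 1 h at 37 C and given compound for 5 min at RT, then acetylcholine was added at 50nM. FDSS fluorescence was read 3 min; 15 concentrations, three runs.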

[14] = target: Muscarinic acetylcholine receptor M1 (Homo sapiens) (UniProt P11229); experiment: Cholinergic receptor muscarinic 1 (CHRM1) small molecule agonists, cell-based qHTS assay (AID 1963589); note: nearly all actives have a fitted effect of over 35% in size
Method in brief: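 Stable CHRM1-CHO cells (human receptor) were incubated 18 h, dye-loaded for 1 h at 37 C and exposed to test compounds for agonist activity, with calcium-dependent fluorescence followed kinetically.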

[15] = cAMP Responsive Elements (CRE) small molecule antagonists, cell-based qHTS assay (AID 1963591; active = well fitted inhibition curve with a large enough effect in the signal ratio in the repeat runs, not every such curve was filed as active; the % refers to the signal ratio)
Method in brief: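 qHTS in CRE-bla HEK 293T cells: compound in DMSO, then 0.25 uM NKH477 (final), 3 h at 37 °C/5% CO2; beta-lactamase FRET read-out after 2 h substrate incubation.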

[16] = target: Beta-2 adrenergic receptor (Homo sapiens) (UniProt P07550); experiment: Adrenergic beta2 receptor (ADRB2) small molecule antagonists, cell-based qHTS assay (AID 1963592); note: series mostly up to about 92 µM; nearly all actives have a fitted effect of over 50% in size
Sequence of Beta-2 adrenergic receptor (Homo sapiens) (P07550 whole entry, looked up): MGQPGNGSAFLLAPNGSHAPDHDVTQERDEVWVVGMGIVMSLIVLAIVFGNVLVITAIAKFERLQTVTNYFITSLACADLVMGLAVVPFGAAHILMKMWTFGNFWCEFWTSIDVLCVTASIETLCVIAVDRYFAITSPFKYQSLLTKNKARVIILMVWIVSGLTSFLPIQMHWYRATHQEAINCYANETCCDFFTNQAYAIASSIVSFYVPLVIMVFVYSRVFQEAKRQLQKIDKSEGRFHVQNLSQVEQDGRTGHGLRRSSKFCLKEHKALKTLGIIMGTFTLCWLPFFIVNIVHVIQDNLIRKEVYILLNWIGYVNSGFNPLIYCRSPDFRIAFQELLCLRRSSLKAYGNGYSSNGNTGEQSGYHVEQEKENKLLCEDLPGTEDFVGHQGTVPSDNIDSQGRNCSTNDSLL
Method in brief: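 Cells (CHO, stable ADRB2 overexpression) incubated 18-20hr at 37C; compounds added from DMSO; agonist mix (1nM isoproterenol, 100uM IBMX, 25uM Ro-20-1724) added; 0.5hr RT; d2-cAMP and anti-cAMP-cryptate added; 1hr RT; 665/615 nm read.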

[17] = target: D(2) dopamine receptor (Homo sapiens) (UniProt P14416); experiment: Dopamine D2 receptor (DRD2) small molecule agonists, cell-based qHTS assay (AID 1963594); note: nearly all actives have a fitted effect of over 35% in size
Sequence of D(2) dopamine receptor (Homo sapiens) (P14416 whole entry, looked up): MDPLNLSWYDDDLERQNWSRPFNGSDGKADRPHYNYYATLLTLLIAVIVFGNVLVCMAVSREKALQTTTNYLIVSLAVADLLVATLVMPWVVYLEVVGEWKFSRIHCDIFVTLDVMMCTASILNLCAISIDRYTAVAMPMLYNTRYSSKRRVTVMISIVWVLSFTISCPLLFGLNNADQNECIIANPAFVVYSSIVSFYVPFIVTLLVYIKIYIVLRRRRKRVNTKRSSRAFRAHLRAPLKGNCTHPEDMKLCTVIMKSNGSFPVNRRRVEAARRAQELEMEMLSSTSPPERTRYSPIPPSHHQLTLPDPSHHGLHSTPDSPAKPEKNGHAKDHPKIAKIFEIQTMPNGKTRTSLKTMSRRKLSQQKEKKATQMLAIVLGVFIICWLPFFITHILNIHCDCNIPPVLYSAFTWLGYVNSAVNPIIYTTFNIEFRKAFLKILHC
Method in brief: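 cAMP accumulation in DRD2-HEK293 cells measured by HTRF after 1 h detection; compounds added 10 min before NKH477 (200nM […]) forskolin-analogue stimulation, 30 min at room temperature, with Ro20-1724 present at 0.1 mM final.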

[18] = target: D(2) dopamine receptor (Homo sapiens) (UniProt P14416); experiment: Dopamine D2 receptor (DRD2) small molecule antagonists, cell-based qHTS assay (AID 1963595; active = well fitted inhibition curve with a large enough effect in the signal ratio in the repeat runs, with a control signal flat; the % refers to the signal ratio)
Method in brief: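 Antagonism was scored as restored cAMP in HEK293-DRD2 cells. These cells were stimulated with 200 nM NKH477 and 12 nM quinpirole for 30 min at room temperature, in the presence of 0.1 mM Ro20-1724.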

[19] = cAMP Responsive Elements (CRE) small molecule agonists, cell-based qHTS assay (AID 1963590)
Method in brief: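 FRET-based beta-lactamase readout (LiveBLAzer B/G, 2 h RT) quantified CRE activation in HEK 293T CRE-bla cells after 3 h treatment with DMSO-dissolved compounds.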

[20] = target: 5-hydroxytryptamine receptor 2A (Homo sapiens) (UniProt P28223); experiment: 5-hydroxytryptamine receptor 2A (HTR2A) small molecule antagonists, cell-based qHTS assay (AID 1963586); note: nearly all actives have a fitted effect of over 45% in size
Method in brief: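 Antagonist-mode intracellular calcium assay: DOI (4 nM) added after 5 min compound pre-incubation at room temperature to dye-loaded HTR2A-CHO cells. Fluorescence followed for 3 min, sampled every second.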

Measured: Potency

NCCOS(=O)(=O)O
not listed: [19] | [20]
inactive: all other assays above

C[C@]12CCC(=O)C=C1CC[C@@H]1[C@@H]2CC[C@@]2(C)[C@H]1CC[C@]2(C)O
not listed: [12] | [13] | [14] | [15] | [20]
inactive: all other assays above

[N-]=[N+]=CC(=O)OC[C@H](N)C(=O)O
not listed: [12] | [13] | [14] | [20]
inactive: all other assays above

CC(C)Oc1cc(-n2nc(C(C)(C)C)oc2=O)c(Cl)cc1Cl
not listed: [11]
inactive: all other assays above

[N-]=[N+]=[N-]
not listed: [14] | [19] | [20]
inactive: all other assays above

O=S(=O)(c1ccc(O)cc1)c1ccc(O)cc1
not listed: [18] | [20]
inactive: all other assays above

CC(=[OH+])/C=C(/C)[O-].CC(=[OH+])/C=C(\C)[O-].CC(=[OH+])/C=C(\C)[O-].[Fe]
not listed: [13] | [14] | [20]
inactive: all other assays above

C=CC(=O)OCCCCCC(C)C
not listed: [11] | [18]
inactive: all other assays above
